From the supplement of paper PMC11417369
Over roughly 25,000 sequences, “ln(normalized median fluorescence intensity)” has its median near 9.7; the highest 2% begin near 11. Only a selection was taken, and the highest values are over-represented in it overall.

Test system: PfAP2-HC AP2 domain (GST-tagged)
Assay: gcPBM binding intensity (ln(normalized median fluorescence intensity)); higher = stronger DNA binding
Outline: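 Binding intensity is the highest Masliner-normalised natural-log median intensity over replicate spots in either probe orientation. To obtain it, GST-tagged P. falciparum DNA-binding domains made in E. coli were incubated for 1 h on an Agilent 4 × 180k array of primer-extended double-stranded 36-bp intergenic genomic probes plus negative controls. Detection used Alexa488 anti-GST antibody with scanning at 488 nm.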

Sequence | gcPBM binding intensity (ln)
ATATATCTATATGTGTGTACATATAAGTATTTATAT [XGTACX_site5333] | 9.87
TTCTAATATATGCATACACACAAATGTGAATATACA [CACACA_site2142] | 9.83
TACATATACAGACACACACACACACCCCCACAAAAA [CACACA_site495] | 10.8
TTCTATATATAATATTGTACTTAATTATTTTATTTT [XGTACX_site2701] | 9.83
TCATTTTATTTTTTCACACACACATATATATATATA [CACACA_site3333] | 10.2
CACAAACAAAAACACACACACACACCCACAAAAATG [CACACA_site2429] | 11
TATTAGATATAATATATACACACCAACGAACGAAGA [CACACA_site1134] | 10.1
TATATATATGGACACACACACATATATATATATTTT [CACACA_site5409] | 10.3
ATCATTTGCTCACGCACACACACATAAAAAGAAAAA [CACACA_site4349] | 10.2
AGATACAAGCACTATAGTACACATACTAAAAATATA [XGTACX_site5849] | 9.73
TATTACCCATATTATACACACATATATTATATATAT [CACACA_site1567] | 10.2
ACGCACGAAATAAATACATGCATATTGTAAAAATTA [TGCATGCA_site310] | 9.48
CGAAGGTTTGGCCATGCATGTTATAAGAATATATGT [TGCATGCA_site441] | 9.51
TAAATCCGCACGCACACACACATATTAATAAAAAAA [CACACA_site7800] | 10.5
CAAAATAATATATATACACACACACCGATATATATA [CACACA_site8082] | 10.8
TTTTTTTAAAGAATTATCATAAAATGATTGCATCAT [XGTACX_negctrl_site141] | 9.34
AAAAAAAAAAAATGTGCACACGCGTACAGACAAAAA [CACACA_site2005] | 10.3
AAAAAAAAAAAACATACACACACATATATATATATA [CACACA_site8452] | 10.7
TGCAAGGAAAAACACACACACACATAAATGTATATA [CACACA_site751] | 10.4
AAATAATATAAACATACACACACACCGATATATATA [CACACA_site8945] | 10.7
TTTATTAATAAACACACACACACACCCAAAATAAAA [CACACA_site7966] | 11
TATGAAAAAATATATACACACATAATAAAGGTATAT [CACACA_site3737] | 9.9
TGTTGCAAAACAAAAAAAAAAAAAAAAAATAATAAT [CACACA_negctrl_site1642] | 9.52
CACAAACACCCAAACACACACACACCGACATACATA [CACACA_site4410] | 11.1
